The values that follow come from PubChem BioAssay (NCI).

Test systems include HCT-15 colon; HT29 colon; SNB-75 CNS; SNB-19 CNS; U251 CNS; PC-3 prostate; SK-MEL-5 melanoma; UACC-62 melanoma; LOX IMVI melanoma; SK-MEL-28 melanoma.
What all share (assay): NCI-60 one-dose screen, 48 h (100 = growth as untreated, 0 = no growth, -100 = all killed)
Holding throughout (conditions): 10 µM unless noted

The structures appear in SMILES notation. Compounds without any hit were thinned out: in the full panel of roughly 83,000, 20% have a hit.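 Method: cells in 96-well plates; compound added at one concentration; 48 h incubation; percent growth measured; values under 10 scored active.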 A number with no mark means an inactive call. Active and inactive are the calls of the source.

With `NCCCCCNc1noc(Cc2c[nH]c3cc(Br)ccc23)n1`, the growth in the assay with HCT-15 colon is 35.7%; with HT29 colon it was 3.86% (active); in the assay with SNB-75 CNS it was 0.268% (active); in the assay on SNB-19 CNS, 46.2%; in the assay on U251 CNS, 11.7%; in the assay with PC-3 prostate, 9.96% (active). The growth with SK-MEL-5 melanoma is 9.74% (active); in the assay on UACC-62 melanoma, 22.6%; in the assay on LOX IMVI melanoma, 34.9%; in the assay with SK-MEL-28 melanoma, 40.2%.

As for `CSc1nc(CC(C)C)c(C#N)c(=O)n1C`, the growth with HCT-15 colon was 46.1%; with HT29 colon, 69.7%; in the assay with SNB-75 CNS, 61%; in the assay with SNB-19 CNS it was 82.1%; with U251 CNS, 81.8%; in the assay on PC-3 prostate, 62.9%. In addition, the growth is 70.9% in the assay with SK-MEL-5 melanoma, 53.8% in the assay on UACC-62 melanoma, 68.4% with LOX IMVI melanoma and 68.3% in the assay on SK-MEL-28 melanoma.

With `COC(=O)[C@H](C)NC(=O)[C@@H]1CCCN1C(=O)CNC(=O)[C@H](C)N`, the growth with HCT-15 colon is 97.4%; in the assay with HT29 colon, 104%; in the assay on SNB-75 CNS, 78.3%; in the assay with SNB-19 CNS it was 98.6%; in the assay on U251 CNS it was 103%; in the assay on PC-3 prostate, 102%. Further, the growth in the assay on SK-MEL-5 melanoma is 101%; in the assay with UACC-62 melanoma, 88.8%; in the assay with LOX IMVI melanoma it was 96.3%; in the assay with SK-MEL-28 melanoma, 118%.

Take `CO[C@]12C=C/C(=C(/C(=O)OCc3cccnc3)C(=O)CCCCCCCC[C@]3(OC)C=C/C(=C(/C(=O)OCc4cccnc4)C(=O)CCCCCCCC1)O3)O2`: the growth is -78.5% (active) in the assay on HCT-15 colon; -32.3% (active) with HT29 colon; -79.6% (active) in the assay with SNB-75 CNS; -90.5% (active) in the assay on SNB-19 CNS; -64.2% (active) in the assay on U251 CNS; -51.6% (active) in the assay on PC-3 prostate. Moreover, the growth was -92.9% (active) in the assay on SK-MEL-5 melanoma, -82.5% (active) in the assay with UACC-62 melanoma, -82.3% (active) in the assay on LOX IMVI melanoma and -86.3% (active) in the assay with SK-MEL-28 melanoma.

With `C=C(C)Cn1c(SCC(=O)c2cccs2)nc2sc3c(c2c1=O)CCCC3`, the growth in the assay on HCT-15 colon was 22.7%; with HT29 colon, 38.9%; in the assay on SNB-75 CNS, 62.6%; in the assay on SNB-19 CNS, 45.1%; in the assay with U251 CNS, 36.3%; in the assay on PC-3 prostate it was 48.6%. Moreover, the growth was 36.4% in the assay with SK-MEL-5 melanoma, 44.8% with UACC-62 melanoma, 4.51% (active) in the assay on LOX IMVI melanoma and 55.3% in the assay with SK-MEL-28 melanoma.

On to `Cc1nc2c(c(-c3ccccc3)n1)Cc1c(ccc3ccccc13)O2`, for which the growth was 107% in the assay on HCT-15 colon; 89.1% in the assay on HT29 colon; 92.2% with SNB-75 CNS; 110% with SNB-19 CNS; 102% with U251 CNS; 87.5% in the assay on PC-3 prostate. Moreover, the growth with SK-MEL-5 melanoma was 70.8%; in the assay on UACC-62 melanoma, 83.8%; with LOX IMVI melanoma, 91.5%; in the assay on SK-MEL-28 melanoma, 107%.

Consider `CN1/C(=C/C=C/c2n(Cc3ccc4ccccc4c3)c(Cl)c(Cl)[n+]2Cc2ccc3ccccc3c2)Oc2ccccc21`, for which the growth is -72.9% (active) in the assay on HCT-15 colon; -79.7% (active) in the assay with HT29 colon; -63.6% (active) with SNB-75 CNS; -96.3% (active) with SNB-19 CNS; -97.3% (active) in the assay with U251 CNS; -78.4% (active) in the assay on PC-3 prostate. For the same compound, the growth was -99.4% (active) in the assay on SK-MEL-5 melanoma, -94.4% (active) with UACC-62 melanoma, -93.8% (active) in the assay with LOX IMVI melanoma and -89.5% (active) in the assay on SK-MEL-28 melanoma.

For `O=C1c2c(c3c4cccnc4[nH]c3c3ccc4ccccc4c23)C(=O)N1O`, the growth in the assay with HCT-15 colon was 69%; in the assay with HT29 colon, 27.9%; in the assay with SNB-75 CNS, 101%; in the assay with SNB-19 CNS, 29.7%; in the assay with U251 CNS it was 15.2%; in the assay with PC-3 prostate it was 43.1%. Also, the growth with SK-MEL-5 melanoma was 23.2%; with UACC-62 melanoma, 24.4%; in the assay on LOX IMVI melanoma, -31.5% (active); in the assay on SK-MEL-28 melanoma, 46.1%.

Turning to `COc1ccc(NC(=O)c2sc3nc(C)c(C(=O)c4ccccc4)cc3c2N)cc1`, the growth with HCT-15 colon is 95.2%; in the assay with HT29 colon, 89.8%; with SNB-75 CNS, 107%; in the assay with SNB-19 CNS, 90.8%; in the assay with U251 CNS it was 100%; in the assay on PC-3 prostate, 97%. In addition, the growth is 103% in the assay on SK-MEL-5 melanoma, 79.9% in the assay on UACC-62 melanoma, 108% in the assay with LOX IMVI melanoma and 89.9% in the assay on SK-MEL-28 melanoma.

For `Cc1cc(C(=O)Nc2cc(Nc3ncccc3-c3ncnc4nc[nH]c34)ccc2F)cc(C(C)(C)C#N)c1`, the growth in the assay with HCT-15 colon was 42.7%; with HT29 colon it was 24.1%; with SNB-75 CNS, 79.5%; in the assay with SNB-19 CNS, 61.8%; in the assay on U251 CNS it was 51.1%; with PC-3 prostate, 57.8%. Also, the growth with SK-MEL-5 melanoma is 27.1%; in the assay on UACC-62 melanoma, 3.75% (active); in the assay on LOX IMVI melanoma, -9.5% (active); in the assay on SK-MEL-28 melanoma, 10.9%.

On to `O=C(/C=C/c1ccc(Cl)cc1)c1ccc(Nc2ccnc3cc(Cl)ccc23)cc1`, for which the growth in the assay with HCT-15 colon was 56.1%; in the assay with HT29 colon it was 30.6%; in the assay with SNB-75 CNS it was 92.5%; in the assay with SNB-19 CNS, 99.7%; with U251 CNS it was 52.7%; in the assay with PC-3 prostate, 70.9%. Also, the growth was 53.3% in the assay with SK-MEL-5 melanoma, 92.8% in the assay with UACC-62 melanoma, 83.3% in the assay on LOX IMVI melanoma and 104% in the assay on SK-MEL-28 melanoma.

Turning to `Cc1ccc2nc(/C=C/c3ccc(N(C)C)cc3)cc(C)c2c1`, the growth was 18% in the assay with HCT-15 colon; 2.01% (active) in the assay on HT29 colon; 14.5% in the assay on SNB-75 CNS; 26.2% in the assay with SNB-19 CNS; 26.2% with U251 CNS; 38.9% in the assay on PC-3 prostate. The growth in the assay with SK-MEL-5 melanoma is 33.3%; in the assay with UACC-62 melanoma, 23.2%; in the assay on LOX IMVI melanoma, 34.1%; in the assay on SK-MEL-28 melanoma it was 48.1%.

In the case of `O=C(/C=C/c1ccco1)Nc1ncc(Cc2ccc(F)cc2)s1`, the growth in the assay on HCT-15 colon is 15.3%; with HT29 colon it was 7.2% (active); with SNB-75 CNS, 19.9%; with SNB-19 CNS, 48%; in the assay on U251 CNS it was 22.6%; with PC-3 prostate, 30.2%. Also, the growth is 25.9% with SK-MEL-5 melanoma, 16.8% in the assay with UACC-62 melanoma, 28.9% with LOX IMVI melanoma and 48% in the assay on SK-MEL-28 melanoma.

In the case of `C=C1C(=O)O[C@H]2[C@H]1CC/C(CNC(=O)/C=C/c1cc(OC)c(OC)c(OC)c1)=C\CC[C@@]1(C)O[C@@H]21`, the growth in the assay with HCT-15 colon is 1.96% (active); in the assay on HT29 colon, -66.4% (active); with SNB-75 CNS, 46.9%; in the assay on SNB-19 CNS, 46.9%; with U251 CNS it was 25.9%; with PC-3 prostate it was 37.1%. Moreover, the growth in the assay with SK-MEL-5 melanoma was 20.6%; with UACC-62 melanoma it was -36.3% (active); in the assay on LOX IMVI melanoma it was -88% (active); in the assay on SK-MEL-28 melanoma it was -32.7% (active).
